Experimental findings from PubChem BioAssay (Tox21) are described below.

Several values for one entry are separate records, joined by “and”; a condition that tells them apart may be missing. Identical values can stand only once. Inconclusive results are not listed. The source holds several records for some structures; these can differ, active in one and inactive in another. Activity calls are given as the source filed them. Unless noted, the call rests on the fitted dose curve; in most records, active means well fitted curve in the direction sought with a large enough effect in the repeat runs; inconclusive means weak or mixed curves; inactive means no such curve, though single readings can be large; an effect the other way counts as inactive or inconclusive.

Assay [1] has as its target Thyrotropin-releasing hormone receptor (Homo sapiens) (UniProt P34981). In words: qHTS assay to identify small molecule agonists of the thyrotropin-releasing hormone receptor (TRHR) signaling pathway (AID 1346891; calls by dose curve; further: series mostly up to about 58 µM). The gist of the method:
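HEK293 cells expressing TRHR plated 18 h at 37 C/5% CO2, calcium dye-loaded 2 h at 37 C, then compound added (agonist mode); kinetic calcium fluorescence read 3 min at 1 s intervals; 15 concentrations in triplicate.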
(Quantitative high-throughput screening tests each substance at several concentrations.)

A short description of assay [2]: Human pregnane X receptor (PXR) small molecule agonists, qHTS cell viability counter screen (AID 1346977). Further: nearly all actives have a fitted effect of over 50% in size. In a few lines:
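PXR-Luc HepG2 cells (2,000/well, 5% charcoal-stripped FBS) preincubated 5 hr, then exposed to compounds 24 hr at 37 C. Viability read in the same wells by CellTiter-Fluor fluorescence, reagent added at 23 hr, 1 hr incubation.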

Assay [3] in a line: Caspase-3/7 induction in HepG2 cells by small molecules, qHTS assay (AID 1346978). Further: nearly all actives have a fitted effect of over 15% in size. The gist of the method:
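Wild-type HepG2 cells, 2,000/well, settled 5 hr at 37 C and 5% CO2, then compound-treated for 17 hr; caspase-3/7 activity read by luminescent Caspase-Glo 3/7 after 30 min at room temperature.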

A short description of assay [4]: Caspase-3/7 induction in CHO-K1 cells by small molecules, qHTS cell viability counter screen (AID 1346979). Further: nearly all actives have a fitted effect of over 35% in size. In a few lines: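 Wild-type CHO-K1 cells (1,500/well) treated with compound after 5 h plating; after 16 h at 37C, viability read as CellTiter-Fluor fluorescence following 1 h reagent incubation, in the same wells as the caspase read.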
The nature of assay [5]: Caspase-3/7 induction in CHO-K1 cells by small molecules, qHTS assay (AID 1346980). Further: nearly all actives have a fitted effect of over 15% in size. The gist of the method: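 Wild-type CHO-K1 cells exposed to compounds for 17hr at 37 C, 5% CO2. Caspase-3/7 activity then measured by Caspase-Glo 3/7 luminescence after 30min at room temperature.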
Assay [6] can be described thus: Caspase-3/7 induction in HepG2 cells by small molecules, qHTS cell viability counter screen (AID 1346981). Further: series mostly up to about 92 µM; nearly all actives have a fitted effect of over 30% in size. The gist of the method: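 After a 5-hr attachment period at 37 C and 5% CO2, wild-type HepG2 cells received compounds in DMSO. Sixteen hours later CellTiter-Fluor was dispensed and the fluorescent signal quantified after a further hour.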
The target in assay [7] is Nuclear receptor subfamily 1 group I member 2 (Homo sapiens) (UniProt O75469). As to the kind of experiment: Human pregnane X receptor (PXR) small molecule agonists, qHTS assay (AID 1346982). Further: nearly all actives have a fitted effect of over 35% in size. Further: potency means the concentration at half of the fitted maximal effect. In a few lines: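 Tox21 qHTS; PXR-Luc HepG2; compounds pinned from DMSO; 24 hr, 37 C; ONE-Glo luciferase detection, 30 min room temperature.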
Chain of Nuclear receptor subfamily 1 group I member 2 (Homo sapiens) (O75469 whole entry, looked up): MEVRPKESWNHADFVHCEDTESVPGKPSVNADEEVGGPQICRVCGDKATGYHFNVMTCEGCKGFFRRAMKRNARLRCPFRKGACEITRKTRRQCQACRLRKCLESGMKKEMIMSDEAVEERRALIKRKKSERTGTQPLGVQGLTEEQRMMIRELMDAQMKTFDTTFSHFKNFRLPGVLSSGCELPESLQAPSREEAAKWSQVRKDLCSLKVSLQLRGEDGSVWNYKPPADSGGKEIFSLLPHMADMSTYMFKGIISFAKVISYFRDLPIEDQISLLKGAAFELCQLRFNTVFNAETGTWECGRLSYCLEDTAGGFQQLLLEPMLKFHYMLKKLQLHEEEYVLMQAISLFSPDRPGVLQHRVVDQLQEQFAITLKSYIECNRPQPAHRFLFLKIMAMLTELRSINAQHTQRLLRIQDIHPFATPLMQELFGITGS
Assay [8] addresses Acetylcholinesterase (Homo sapiens) (UniProt P22303). As to the kind of experiment: Acetylcholinesterase (AChE) small molecule antagonists: enzyme-based qHTS assay (AID 1347397; calls by dose curve; further: nearly all actives have a fitted effect of over 55% in size). The conditions noted are these: Potency: AChE enzyme activity inhibition. In a few lines:
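In this quantitative HTS, compounds from the Tox21 10K collection were preincubated 30 min at ambient temperature with recombinant human AChE dispensed at 50 mU/mL. Hydrolysis of acetylthiocholine was then followed for 10 min by DTNB colour development.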

For assay [9] the target is unchanged. As to the kind of experiment: Acetylcholinesterase (AChE) small molecule antagonists: fluorescence cell-based qHTS assay (AID 1347398; calls by dose curve; further: nearly all actives have a fitted effect of over 50% in size). The conditions noted are these: Potency: AChE activity. In a few lines: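 Cells (SH-SY5Y) attached overnight, were dosed with compound or DMSO vehicle for 30 min at 37 C, and then incubated 40 min at room temperature with acetylthiocholine and Thiolite Green; green fluorescence indexed AChE activity.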

Assay [10] has the same target. As to the kind of experiment: Acetylcholinesterase (AChE) small molecule antagonists: enzyme-based qHTS assay with human liver microsomes (AID 1347399; calls by dose curve; further: nearly all actives have a fitted effect of over 60% in size). To be noted: Potency: qHTS inhibition. The gist of the method:
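Recombinant human AChE (50 mU/mL in the enzyme mix) and human liver microsomes (0.25 mg/mL final) were preincubated with compound and NADPH (0.25 mg/mL final) for 30 min at 37 C. Acetylthiocholine/DTNB was then added; thiocholine was read colorimetrically after 10 min at room temperature.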

The target of assay [11] is Cytochrome P450 2D6 (Homo sapiens) (UniProt P10635). As to the kind of experiment: Cytochrome P450 Family 2 Subfamily D Member 6 (CYP2D6) small molecule antagonists: luciferase reporter qHTS assay (AID 1671196). Further: nearly all actives have a fitted effect of over 50% in size. Further: potency means the concentration at half of the fitted maximal effect. The gist of the method: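 Room-temperature luminescent CYP2D6 activity assay: compound preincubated 10 min with enzyme–substrate mix, NADPH-initiated reaction 1 h, detection reagent 20 min before reading.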
Chain of Cytochrome P450 2D6 (Homo sapiens) (P10635 whole entry, looked up): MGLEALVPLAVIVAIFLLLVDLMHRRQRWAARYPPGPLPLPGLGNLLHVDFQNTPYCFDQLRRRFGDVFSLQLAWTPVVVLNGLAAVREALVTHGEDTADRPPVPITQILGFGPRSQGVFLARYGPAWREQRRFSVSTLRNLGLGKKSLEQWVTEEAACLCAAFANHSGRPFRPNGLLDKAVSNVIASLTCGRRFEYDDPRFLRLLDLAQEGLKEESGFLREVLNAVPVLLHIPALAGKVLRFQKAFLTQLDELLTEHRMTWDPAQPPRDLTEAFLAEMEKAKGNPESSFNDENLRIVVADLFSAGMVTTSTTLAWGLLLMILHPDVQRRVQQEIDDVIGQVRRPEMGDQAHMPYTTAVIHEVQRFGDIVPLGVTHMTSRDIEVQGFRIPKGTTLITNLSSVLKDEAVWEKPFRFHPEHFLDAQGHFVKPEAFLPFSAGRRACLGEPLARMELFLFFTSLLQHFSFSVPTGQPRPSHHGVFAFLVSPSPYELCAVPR
On the technique in general: A reporter such as luciferase makes a cellular process visible.

The target of assay [12] is Cytochrome P450 2C19 (Homo sapiens) (UniProt P33261). As to the kind of experiment: Cytochrome P450 Family 2 Subfamily C Member 19 (CYP2C19) small molecule antagonists: luciferase reporter qHTS assay (AID 1671197). Further: nearly all actives have a fitted effect of over 65% in size. Further: potency means the concentration at half of the fitted maximal effect. The gist of the method:
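Inhibition of CYP2C19 was scored from loss of luminescence in a P450-Glo proluciferin substrate assay, NADPH-started and run 1 h at 37C, with ketoconazole as positive control.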

Assay [13] concerns the target Cytochrome P450 2C9 (Homo sapiens) (UniProt P11712). In words: Cytochrome P450 Family 2 Subfamily C Member 9 (CYP2C9) small molecule antagonists: luciferase reporter qHTS assay (AID 1671198). Further: nearly all actives have a fitted effect of over 50% in size. Further: potency means the concentration at half of the fitted maximal effect. In a few lines:
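P450-Glo proluciferin substrate with CYP2C9 enzyme; 10 min RT preincubation, then NADPH regeneration 1 h at 37C; luciferin detection reagent 20 min RT, luminescence in relative luminescence units.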

Assay [14] addresses Cytochrome P450 1A2 (Homo sapiens) (UniProt P05177). As to the kind of experiment: Cytochrome P450 Family 1 Subfamily A Member 2 (CYP1A2) small molecule antagonists: luciferase reporter qHTS assay (AID 1671199). Further: nearly all actives have a fitted effect of over 50% in size. Further: potency means the concentration at half of the fitted maximal effect. In a few lines: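 Room-temperature CYP1A2 reaction with proluciferin substrate: compounds added from DMSO, 10 min preincubation, NADPH regeneration for 1 h. Luciferin detection reagent then added; luminescence recorded as RLU.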

Assay [15] deals with Voltage-gated inwardly rectifying potassium channel KCNH2 (Homo sapiens) (UniProt Q12809). In words: Human Ether-a-go-go-Related Gene (hERG) channel small molecule antagonists: fluorescence cell-based qHTS assay (AID 1671200). The gist of the method: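 hERG-U2OS cells plated overnight at 37 C, loaded with FluxOR II dye 1 h at RT in dark; after 10 min, thallium stimulus added. Fluorescence (480/540 nm) read kinetically for 2 min at 1 s intervals.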
Chain of Voltage-gated inwardly rectifying potassium channel KCNH2 (Homo sapiens) (Q12809 whole entry, looked up): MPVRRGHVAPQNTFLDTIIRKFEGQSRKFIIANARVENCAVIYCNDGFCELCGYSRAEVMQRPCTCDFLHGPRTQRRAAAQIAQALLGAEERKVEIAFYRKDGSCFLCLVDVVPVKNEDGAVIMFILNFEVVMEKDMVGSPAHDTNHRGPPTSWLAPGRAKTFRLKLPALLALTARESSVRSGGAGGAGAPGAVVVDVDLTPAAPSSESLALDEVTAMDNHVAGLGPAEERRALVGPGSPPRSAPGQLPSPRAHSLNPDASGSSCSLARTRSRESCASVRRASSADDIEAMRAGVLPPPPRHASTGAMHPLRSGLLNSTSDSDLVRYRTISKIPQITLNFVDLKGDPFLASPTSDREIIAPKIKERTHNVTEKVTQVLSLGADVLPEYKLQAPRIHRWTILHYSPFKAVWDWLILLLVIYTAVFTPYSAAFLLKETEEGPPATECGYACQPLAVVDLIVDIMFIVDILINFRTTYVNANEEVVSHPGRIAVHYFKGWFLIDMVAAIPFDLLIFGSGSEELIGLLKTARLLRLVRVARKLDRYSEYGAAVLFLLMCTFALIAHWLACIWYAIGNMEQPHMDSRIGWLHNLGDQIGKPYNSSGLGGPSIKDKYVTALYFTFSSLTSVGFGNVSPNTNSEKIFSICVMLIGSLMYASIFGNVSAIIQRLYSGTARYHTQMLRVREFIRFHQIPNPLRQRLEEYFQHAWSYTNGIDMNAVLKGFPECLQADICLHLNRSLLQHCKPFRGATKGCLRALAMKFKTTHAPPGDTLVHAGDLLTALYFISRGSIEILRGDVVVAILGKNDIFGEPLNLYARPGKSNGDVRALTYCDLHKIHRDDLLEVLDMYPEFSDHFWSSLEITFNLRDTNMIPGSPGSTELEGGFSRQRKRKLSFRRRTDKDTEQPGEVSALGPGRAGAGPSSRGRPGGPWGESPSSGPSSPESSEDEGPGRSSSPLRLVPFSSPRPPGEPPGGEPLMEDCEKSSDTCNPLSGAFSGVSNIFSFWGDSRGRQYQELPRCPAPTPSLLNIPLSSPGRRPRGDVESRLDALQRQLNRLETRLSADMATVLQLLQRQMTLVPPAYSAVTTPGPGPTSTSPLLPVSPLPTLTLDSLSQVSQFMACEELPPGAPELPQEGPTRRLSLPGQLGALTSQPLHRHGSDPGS
A general note: The hERG channel carries a current that helps repolarise heart muscle cells.

The target of assay [16] is Cytochrome P450 3A4 (Homo sapiens) (UniProt P08684). As to the kind of experiment: Cytochrome P450 Family 3 Subfamily A Member 4 (CYP3A4) small molecule antagonists: luciferase reporter qHTS assay (AID 1671201). In a few lines: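 P450-Glo CYP3A4 luminescent assay: compounds preincubated 10 min at room temperature with enzyme and proluciferin substrate, NADPH regeneration added, 1 h room-temperature reaction, stopped with luciferin detection reagent; luminescence read after 20 min. Ketoconazole positive control.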

In assay [17] the target is Nuclear receptor subfamily 1 group I member 2 (Rattus norvegicus) (UniProt Q9R1A7). As to the kind of experiment: Rat pregnane X receptor (rPXR) activation by small molecules, qHTS assay (AID 1346983). Further: nearly all actives have a fitted effect of over 20% in size. To be noted: rPXR luciferase reporter cells, One-Glo luminescence, 24 h; max activation: stronger effect = higher value. The gist of the method:
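Cell-based rPXR activation assay: rPXR cells, 2,000 per well, rested 5hr at 37 C, then exposed to compounds in DMSO for 24 hr at 37 C. Luciferase activity read by One-Glo luminescence after 30 min at room temperature.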

For assay [18], the target named is Nuclear receptor subfamily 1 group I member 2 (Homo sapiens) (UniProt O75469). As to the kind of experiment: CYP3A4 induction through human pregnane X receptor (PXR) by small molecules, qHTS assay (AID 1346984). Further: nearly all actives have a fitted effect of over 40% in size. In a few lines: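 Cells (DPX-2; HepG2 with PXR element plus CYP3A4-promoter luciferase) settled 5hr, then were treated 24hr at 37C. A 3hr, 3uM-final Luciferin-IPA step preceded luminescence measurement with One-Glo.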

The target is the same in assay [19]. In words: Human pregnane X receptor (PXR) activation by small molecules, qHTS assay (AID 1346985). Further: nearly all actives have a fitted effect of over 40% in size. The gist of the method: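 DPX-2 cells (HepG2 co-transfected with a PXR response element and a CYP3A4-promoter luciferase construct) were seeded at 2,000 per well, rested 5 hr at 37C, then exposed to DMSO-dissolved compounds for 24 hr. Activation was read as luciferase luminescence.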

Assay [20] addresses Acetylcholinesterase (Homo sapiens) (UniProt P22303). In words: Acetylcholinesterase (AChE) small molecule antagonists: colormetric cell-based qHTS assay (AID 1347395; calls by dose curve; further: nearly all actives have a fitted effect of over 30% in size). In a few lines:
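SH-SY5Y cells attached overnight, exposed to compound 30 min at 37 C, then given DTNB/acetylthiocholine; after 90 min at 37 C, colorimetric thiocholine read gives cellular AChE activity.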
On the % scale 0 is the no-effect control and ±100 the full control effect.

Chain of Cytochrome P450 2C9 (Homo sapiens) (P11712 whole entry, looked up): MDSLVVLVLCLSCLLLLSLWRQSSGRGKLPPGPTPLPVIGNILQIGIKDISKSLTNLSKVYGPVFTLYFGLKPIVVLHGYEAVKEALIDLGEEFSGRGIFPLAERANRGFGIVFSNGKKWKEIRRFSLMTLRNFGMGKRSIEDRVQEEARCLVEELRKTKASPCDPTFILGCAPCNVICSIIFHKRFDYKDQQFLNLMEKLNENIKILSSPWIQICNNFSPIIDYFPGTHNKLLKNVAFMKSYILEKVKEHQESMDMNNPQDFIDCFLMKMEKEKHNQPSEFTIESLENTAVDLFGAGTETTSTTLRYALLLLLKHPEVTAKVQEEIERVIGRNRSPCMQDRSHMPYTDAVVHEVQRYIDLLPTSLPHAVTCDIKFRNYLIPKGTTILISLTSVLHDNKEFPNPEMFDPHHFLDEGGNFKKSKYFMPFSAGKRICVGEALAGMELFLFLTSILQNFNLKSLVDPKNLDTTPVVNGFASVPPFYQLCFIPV
Chain of Acetylcholinesterase (Homo sapiens) (P22303 whole entry, looked up): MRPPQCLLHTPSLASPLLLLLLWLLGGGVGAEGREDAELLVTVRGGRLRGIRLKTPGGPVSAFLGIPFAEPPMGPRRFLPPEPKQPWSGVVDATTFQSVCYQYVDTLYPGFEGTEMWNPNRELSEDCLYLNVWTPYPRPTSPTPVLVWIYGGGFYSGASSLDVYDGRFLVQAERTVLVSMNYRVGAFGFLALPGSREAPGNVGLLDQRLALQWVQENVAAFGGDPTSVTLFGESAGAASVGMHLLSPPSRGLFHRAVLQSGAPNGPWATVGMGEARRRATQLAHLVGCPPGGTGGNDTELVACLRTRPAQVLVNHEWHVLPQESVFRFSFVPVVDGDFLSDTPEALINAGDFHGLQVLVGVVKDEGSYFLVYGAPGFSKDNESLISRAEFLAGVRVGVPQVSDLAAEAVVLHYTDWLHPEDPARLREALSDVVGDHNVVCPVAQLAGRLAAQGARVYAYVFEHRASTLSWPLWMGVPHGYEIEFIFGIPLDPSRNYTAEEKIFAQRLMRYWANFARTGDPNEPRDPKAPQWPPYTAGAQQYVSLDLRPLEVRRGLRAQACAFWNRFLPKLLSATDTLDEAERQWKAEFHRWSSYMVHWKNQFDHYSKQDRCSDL
Chain of Cytochrome P450 1A2 (Homo sapiens) (P05177 whole entry, looked up): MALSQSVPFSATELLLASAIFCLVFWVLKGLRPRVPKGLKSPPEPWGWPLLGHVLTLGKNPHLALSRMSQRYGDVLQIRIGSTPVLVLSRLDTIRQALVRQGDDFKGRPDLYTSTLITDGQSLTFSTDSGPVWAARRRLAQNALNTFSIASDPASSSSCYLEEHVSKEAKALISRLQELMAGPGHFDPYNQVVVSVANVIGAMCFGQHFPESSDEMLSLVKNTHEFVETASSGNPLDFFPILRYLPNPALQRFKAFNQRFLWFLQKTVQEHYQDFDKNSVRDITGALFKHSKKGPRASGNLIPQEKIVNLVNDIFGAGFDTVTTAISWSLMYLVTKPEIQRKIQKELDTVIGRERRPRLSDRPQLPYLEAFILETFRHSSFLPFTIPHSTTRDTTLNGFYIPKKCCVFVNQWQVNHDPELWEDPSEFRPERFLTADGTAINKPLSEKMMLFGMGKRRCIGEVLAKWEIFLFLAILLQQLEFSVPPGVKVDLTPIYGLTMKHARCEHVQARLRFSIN
Chain of Cytochrome P450 2C19 (Homo sapiens) (P33261 whole entry, looked up): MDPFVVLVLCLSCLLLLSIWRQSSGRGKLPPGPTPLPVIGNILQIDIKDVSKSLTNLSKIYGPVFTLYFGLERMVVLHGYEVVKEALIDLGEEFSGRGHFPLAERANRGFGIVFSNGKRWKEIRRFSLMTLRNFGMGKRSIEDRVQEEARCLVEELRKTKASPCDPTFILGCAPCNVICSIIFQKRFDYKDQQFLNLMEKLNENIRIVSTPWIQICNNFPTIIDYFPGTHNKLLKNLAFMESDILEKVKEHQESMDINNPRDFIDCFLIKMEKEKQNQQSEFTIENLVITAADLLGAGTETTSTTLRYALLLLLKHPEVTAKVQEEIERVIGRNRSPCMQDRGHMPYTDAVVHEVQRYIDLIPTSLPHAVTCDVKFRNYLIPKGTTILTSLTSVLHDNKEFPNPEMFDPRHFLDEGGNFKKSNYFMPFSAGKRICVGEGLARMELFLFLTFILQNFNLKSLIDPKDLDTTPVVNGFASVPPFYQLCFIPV
Chain of Thyrotropin-releasing hormone receptor (Homo sapiens) (P34981 whole entry, looked up): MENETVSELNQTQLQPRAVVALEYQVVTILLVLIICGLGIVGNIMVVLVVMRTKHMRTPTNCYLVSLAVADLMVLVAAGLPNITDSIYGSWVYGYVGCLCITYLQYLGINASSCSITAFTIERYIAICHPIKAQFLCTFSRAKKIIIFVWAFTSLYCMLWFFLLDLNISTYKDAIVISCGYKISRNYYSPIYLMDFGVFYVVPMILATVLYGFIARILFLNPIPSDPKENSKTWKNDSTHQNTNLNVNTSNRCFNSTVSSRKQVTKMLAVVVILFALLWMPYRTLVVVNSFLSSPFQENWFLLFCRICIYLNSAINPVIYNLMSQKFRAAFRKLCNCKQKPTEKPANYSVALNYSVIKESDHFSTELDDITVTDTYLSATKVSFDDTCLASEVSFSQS

Consider `OCc1ccco1`, for which the outcome in assay [1], in [3] and in [5] was inactive. Also, the Potency entry in assay [2], in [4], in assay [6], in assay [7], in [8] and in [9] was “inactive” in each case. Further, the Potency result in [10], in assay [11], in [12], in assay [14], in [15] and in [16] was “inactive” throughout. Also, the Potency result in [13] was “inactive and 44.8 µM (active)”.

Regarding `Cc1cc(O)ccc1Cl`, the result in [1], in assay [3] and in [5] was inactive. Further, the Potency result in [2], in assay [4], in assay [6], in [7], in [18] and in assay [19] was “inactive” throughout. Moreover, the Potency result in assay [8], in assay [9], in assay [10], in [11], in assay [13] and in assay [15] was “inactive” in each case. Further, the Potency result in assay [16] is “inactive”. The max activation in assay [17] was -2.1% (inactive). The Potency in assay [12] is 25.6 µM (active) and inactive; in assay [14], 36.2 µM (active) and 44.8 µM (active) and 17.4 µM (active).

`Cl[C@H]1OCCO[C@@H]1Cl`: the outcome in assay [1], in assay [3] and in [5] was inactive. Further, the Potency result in assay [2], in assay [4], in assay [6], in assay [7], in [8] and in assay [9] was “inactive” throughout. Moreover, the Potency entry in [10], in [13], in assay [14], in assay [15] and in [16] was “inactive” throughout. Also, the Potency in assay [11] was 19.6 µM (active).

`COc1nc(NC(C)C)nc(NC(C)C)n1`: the compound was classed as inactive in assay [1], in assay [3] and in assay [5]. Moreover, the Potency entry in assay [2], in assay [4], in assay [6], in assay [8], in assay [9] and in assay [10] was “inactive” in each case. The Potency entry in [11], in [13], in assay [15] and in assay [16] was “inactive” throughout. For the same compound, the Potency in assay [7] was 30.7 µM (active) and 54.5 µM (active); in [14] it was 31.8 µM (active) and 28.3 µM (active).

In the case of `N#CN=C(N)N`, the compound was classed as inactive in [1], in assay [3] and in assay [5]. For the same compound, the Potency result in [2], in [4], in assay [6], in assay [7], in [20] and in assay [8] was “inactive” throughout. The Potency entry in assay [9], in [10], in [11], in assay [12], in [13] and in [14] was “inactive” each time. The Potency result in assay [15] and in assay [16] was “inactive” each time.

Regarding `O=C(O)C(Br)Br`, the call in [1], in [3] and in assay [5] was inactive. In addition, the Potency entry in assay [2], in [4], in [6], in assay [7], in [8] and in assay [9] was “inactive” in each case. In addition, the Potency entry in assay [10], in assay [11], in assay [12], in assay [13], in [14] and in assay [15] was “inactive” in each case. The Potency entry in assay [16] was “inactive”.
